Screening data deposited in PubChem BioAssay by National Center for Advancing Translational Sciences (NCATS).
The sample as a whole holds a higher share of hits than the screen did.
NTMT1 inh = NTMT1 methyltransferase inhibition | NTMT1 MTase-Glo SAH luminescence, purified enzyme | Potency, µM (series often up to 114 µM), usual class: inhibitors | AID 1645870 | Q9BV86 | hit rate 2.5% among 59,000; also: nearly all actives have a fitted effect of over 65% in size
GALC G270D up = enhancers of human galactocerebrosidase G270D mutant activity in cells. P54803. 145M-Twi-hGALC-G270D cells (Twitcher mouse brain line with human GALC G270D), HMU-beta-Gal fluorescence, 48 h. Potency, µM (series often up to 57.5 µM), most hits filed as activators. hit rate 0.1% among 45,000; also: nearly all actives have a fitted effect of over 65% in size
Target sequence (P54803 whole entry G286D): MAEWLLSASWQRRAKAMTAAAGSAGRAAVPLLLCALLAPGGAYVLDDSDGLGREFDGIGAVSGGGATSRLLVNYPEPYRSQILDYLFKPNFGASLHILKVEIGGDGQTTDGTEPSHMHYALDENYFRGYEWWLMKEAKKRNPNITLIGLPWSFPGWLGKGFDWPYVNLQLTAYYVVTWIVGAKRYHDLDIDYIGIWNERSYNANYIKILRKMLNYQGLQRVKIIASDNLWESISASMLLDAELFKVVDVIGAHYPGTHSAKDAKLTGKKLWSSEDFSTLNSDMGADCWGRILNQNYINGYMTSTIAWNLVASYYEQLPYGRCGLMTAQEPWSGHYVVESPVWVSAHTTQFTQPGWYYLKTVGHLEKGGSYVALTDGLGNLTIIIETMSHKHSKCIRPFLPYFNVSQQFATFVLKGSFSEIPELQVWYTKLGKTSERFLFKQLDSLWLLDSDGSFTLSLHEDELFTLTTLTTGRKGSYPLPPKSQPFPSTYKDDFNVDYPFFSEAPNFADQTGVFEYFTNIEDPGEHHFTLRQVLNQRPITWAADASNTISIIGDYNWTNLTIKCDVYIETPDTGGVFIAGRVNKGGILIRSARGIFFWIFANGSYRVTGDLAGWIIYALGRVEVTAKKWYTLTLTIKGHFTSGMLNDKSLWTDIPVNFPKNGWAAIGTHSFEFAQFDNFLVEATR
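Fluorogenic HMU-b-Gal hydrolysis (0.1 mM final, pH 5.2 citrate-phosphate with 1 mg/mL sodium taurocholate; carbonate stop buffer) measures mutant GALC activity after compound treatment of live 145M-Twi Twitcher brain cells stably carrying human GALC-G270D, with wild-type GALC line alongside; activation sought.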
FH mod = Identification of activators of human fumarate hydratase by quantitative high-throughput screening | Fumarate hydratase, mitochondrial (Homo sapiens), P07954 | FH coupled MDH/diaphorase resazurin fluorescence, 15 min | Potency, µM (titrated, usually from 79.9 µM), hits mostly inhibitors | hit rate 0.22% among 54,000 | AID 1347055, 2019; also: the screen sought activators but most active calls are inhibition curves; nearly all actives have a fitted effect of over 45% in size
Hits are given with their value; [ ] = remark or other dose. Calls follow the shape of the dose curve; as a rule, active = well fitted curve in the direction sought with a large enough effect; inconclusive = small, poorly fitted or top-dose-only effect, or another doubt; inactive = no such curve, though single readings can be large; an effect the other way counts as inactive or inconclusive.

How did CCn1cc2nc(SCC(=O)Nc3ccc(C)cc3C)n(Cc3ccc(C)cc3)c(=O)c2n1 do in these assays?
NTMT1 inh: 89.1µM; GALC G270D up: inactive; FH mod: inactive

Results for C=C1[C@H]2[C@H](O[C@@H]3O[C@H](COC(=O)/C=C/c4cc(OC)c(O)c(OC)c4)[C@@H](O)[C@H](O)[C@H]3O)OC=C(C(=O)O)[C@H]2C[C@@H]1O ?
NTMT1 inh: inactive[12.6 µM]; FH mod: inactive

What do the screens show for `Cn1cncc1C(N)(c1ccc(Cl)cc1)c1ccc2c(c1)c(-c1cccc(Cl)c1)cc(=O)n2C` (stereo unspecified)?
NTMT1 inh: inconclusive; FH mod: inactive

Results for CN(CCOc1ccc(-c2ccc3c(c2)OCO3)cc1C(C)(C)C)CC(=O)O ?
NTMT1 inh: inactive

Results for N#CC1=C2SCN(C3CCCCC3)CN2C(=O)CC1c1ccc(F)cc1 (stereo unspecified) ?
NTMT1 inh: 25.1µM; GALC G270D up: inactive; FH mod: inactive

What do the screens show for `Cc1ccc(C2C=C(c3ccccc3)Nc3nc(NS(=O)(=O)c4ccccc4)nn32)cc1` (stereo unspecified)?
NTMT1 inh: inactive; GALC G270D up: inactive; FH mod: inactive

What do the screens show for `CC1=C2[N-][C@H]([C@H](CC(N)=O)[C@@]2(C)CCC(=O)NC[C@@H](C)OP(=O)([O-])O[C@H]2[C@@H](O)[C@@H](n3cnc4cc(C)c(C)cc43)O[C@@H]2CO)[C@]2(C)N=C(C(C)=C3N=C(C=C4N=C1[C@@H](CCC(N)=O)C4(C)C)[C@@H](CCC(N)=O)[C@]3(C)CC(N)=O)[C@@H](CCC(N)=O)[C@]2(C)CC(N)=O.O.[Co+2]`?
NTMT1 inh: 50µM

What do the screens show for `Cc1ccc(OCCn2c(CCN(C)C(=O)C3CCCCC3)nc3ccccc32)cc1`?
NTMT1 inh: inactive

What do the screens show for `O=C(c1cccs1)c1nonc1C(=O)c1cccs1`?
NTMT1 inh: inactive

What do the screens show for `COC(=O)C(C)(N)Cc1ccc(O)cc1` (stereo unspecified)?
FH mod: inactive

Results for COc1ccccc1CNc1ccc(S(=O)(=O)Nc2nccs2)cc1 ?
NTMT1 inh: inactive

How did CO[C@H]1C=CC=C(C)C(=O)NC2=CC(=O)C(NCCN(C)C)=C(C[C@@H](C)C[C@H](OC)[C@@H](O)[C@@H](C)C=C(C)[C@@H]1OC(N)=O)C2=O do in these assays?
NTMT1 inh: 27µM; FH mod: inactive

Results for C=C[C@H]1[C@H](O[C@@H]2O[C@H](CO)[C@@H](O)[C@H](O)[C@H]2O)OC=C(C(=O)OC)[C@H]1CCO ?
NTMT1 inh: inactive; FH mod: inactive

How did Cc1cc2c(cc1C1(c3ccc(C(=O)O)cc3)CC1)C(C)(C)CCC2(C)C do in these assays?
NTMT1 inh: inactive

What do the screens show for `COC1OC(=O)C2=C1C1(C)CCCC(C)(C)C1CC2O` (stereo unspecified)?
NTMT1 inh: inactive; FH mod: inactive

How did COc1cccc(CNc2ccc(S(=O)(=O)Nc3nccs3)cc2)c1 do in these assays?
NTMT1 inh: inactive

Results for COc1ccc(NC(=O)CSc2n[nH]c(-c3ccccc3)n2)cc1Cl ?
NTMT1 inh: inactive; GALC G270D up: inactive; FH mod: inconclusive

Results for C#Cc1cccc(Nc2ncnc3cc(OC)c(OC)cc23)c1 ?
NTMT1 inh: inactive; FH mod: inactive

How did Cc1ccc(-c2nc(CS(=O)(=O)CC(=O)NCc3ccc(Cl)cc3)c(C)o2)cc1 do in these assays?
NTMT1 inh: inactive; GALC G270D up: inactive; FH mod: inactive

How did O=C(O)CCc1nc2ccccc2[nH]1 do in these assays?
NTMT1 inh: inconclusive; GALC G270D up: inactive; FH mod: inactive

What do the screens show for `Cc1cc2c(cc1NC(=O)c1ccccc1Cl)n(C)c(=O)c(=O)n2C`?
NTMT1 inh: inactive; GALC G270D up: inactive; FH mod: inactive

How did CCCN(CCC)C(=O)Cn1c(=O)n(-c2ccc(Cl)cc2)c(=O)c2c3c(sc21)CCCC3 do in these assays?
NTMT1 inh: inactive; GALC G270D up: inactive; FH mod: inactive

Results for COc1ccc(N2C[C@]34C=C[C@H](O3)C(C(=O)O)C4C2=O)cc1 (stereo partly specified) ?
NTMT1 inh: inactive

Results for O=C(CSc1oc(-c2ccco2)nc1S(=O)(=O)c1ccc(Cl)cc1)c1ccc(Cl)cc1 ?
NTMT1 inh: 79.4µM; GALC G270D up: inactive; FH mod: inactive

Results for O=C(OC[C@H]1O[C@@H](Oc2ccccc2COC(=O)C2(O)C=CCCC2O)[C@H](O)[C@@H](O)[C@@H]1O)c1ccccc1 (stereo partly specified) ?
NTMT1 inh: inactive; FH mod: inactive

What do the screens show for `FC(F)(F)c1ccccc1-c1nc(NCc2ccc(Cl)cc2)c2ccccc2n1`?
NTMT1 inh: inactive
